Bioassay records as filed in PubChem BioAssay.
Cycloheximide cs = Cycloheximide Counterscreen for Small Molecule Inhibitors of Shiga Toxin; cell reporter, cycloheximide protein synthesis inhibition counterscreen; max response, %; actives 12% (n = 300,000); AID 2314, 2010; in the data active = max response mostly above about 13%, no sharp cut-off; inactive = mostly below about 14%; note: read at 38.3 µM for the half of the compounds with a filed dose; 0% is about no effect
Sm TGR inh = qHTS Assay for the Inhibitors of Schistosoma Mansoni Peroxiredoxins. actives 3% (n = 360,000). Schistosoma mansoni thioredoxin glutathione reductase (TGR), Q962Y6. purified TGR, DTNB reduction, TNB absorbance 405 nm. Potency, µM (doses to about 114 µM), for inactives: top-dose activity change, negative = inhibition, usual class: inhibitors; note: potency is the fitted concentration of half-maximal effect; % is set by controls: 0 for no effect and ±100 for the full control effect; nearly all actives have a fitted effect of over 60% in size
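TGR 20 nM + NADPH 100 uM (dispensed conc.), cpd preinc 15 min RT; start with NADPH (500 uM addition) then DTNB (15 mM addition). Kinetic TNB absorbance, 405 nm filter. Four-parameter Hill fit across titration.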
Shiga toxin inh = A qHTS for Small Molecule Inhibitors of Shiga Toxin; Vero cells, Shiga toxin protein synthesis inhibition reporter; inhibition, % at 38.7 µM; actives 9.2% (n = 290,000); in the data active = inhibition mostly above about 28%, no sharp cut-off; inactive = mostly below about 43%; note: 0% is about no effect
TbPYK inhibitor = qHTS of Trypanosoma Brucei Inhibitors; actives 0.12% (n = 410,000); TbPYK enzyme, Kinase-Glo Plus ATP luminescence, 45 min; pyruvate kinase (Trypanosoma brucei), Q57TT1; AID 624173, 2012; Potency, µM (series often up to 76.8 µM), inactives show at the highest dose activity, negative = inhibition, most hits filed as inhibitors; note: potency is the fitted concentration of half-maximal effect; % is set by controls: 0 for no effect and ±100 for the full control effect; nearly all actives have a fitted effect of over 50% in size
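Luminescent Kinase-Glo Plus end-point after 45 min room-temperature reaction of T. brucei pyruvate kinase started with 130 uM ADP (final). Buffer TEA 50 mM pH 7.2 with KCl, MgCl2, BSA, Tween-20; titration-based qHTS with fitted concentration-effect curves.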
LmPK inh = qHTS Assay for Inhibitors of Leishmania Mexicana Pyruvate Kinase (LmPK); actives 0.37% (n = 290,000); Potency, µM (highest dose often 57.5 µM), inactives show top-dose activity change, negative = inhibition, actives largely listed as inhibitors; purified LmPK, Kinase-Glo ATP luminescence, 1 h; AID 1721, 2009; Q27686; note: potency is the fitted concentration of half-maximal effect; % is set by controls: 0 for no effect and ±100 for the full control effect
Target sequence (Q27686 whole entry, looked up): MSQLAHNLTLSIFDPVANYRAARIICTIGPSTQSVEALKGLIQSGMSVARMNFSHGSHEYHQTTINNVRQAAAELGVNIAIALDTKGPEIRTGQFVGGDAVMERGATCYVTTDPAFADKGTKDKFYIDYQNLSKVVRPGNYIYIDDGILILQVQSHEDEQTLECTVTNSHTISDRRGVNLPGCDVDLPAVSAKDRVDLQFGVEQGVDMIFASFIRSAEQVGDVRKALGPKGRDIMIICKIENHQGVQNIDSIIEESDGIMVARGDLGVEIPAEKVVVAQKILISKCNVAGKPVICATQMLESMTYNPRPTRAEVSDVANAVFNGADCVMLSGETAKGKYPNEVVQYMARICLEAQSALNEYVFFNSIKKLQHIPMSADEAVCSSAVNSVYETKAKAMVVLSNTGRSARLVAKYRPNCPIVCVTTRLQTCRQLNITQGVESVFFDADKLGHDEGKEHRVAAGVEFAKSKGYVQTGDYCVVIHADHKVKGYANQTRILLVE
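qHTS format; LmPK 0.1 nM; substrates PEP 0.5 mM and ADP 0.1 mM. One-hour room-temperature incubation, then coupled luciferase luminescence; 0.5 nM enzyme wells mark activation.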
Giardia FBPA inh = qHTS Assay for Inhibitors of Fructose-1,6-bisphosphate Aldolase from Giardia Lamblia; A8B2U2; AID 2451, 2010; actives 0.71% (n = 290,000); purified Giardia FBPA; Potency, µM (titrated, usually from 59.6 µM), for inactives: at the highest dose activity, negative = inhibition, hits mostly inhibitors; note: potency is the fitted concentration of half-maximal effect; % is set by controls: 0 for no effect and ±100 for the full control effect; nearly all actives have a fitted effect of over 55% in size
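Giardia FBPA (40 nM reagent) was preincubated 10 min at RT with compound (up to 57.5 uM final), then substrate plus GAPDH/TPI/NAD/arsenate coupling system with diaphorase/resazurin was added; resorufin fluorescence (525/598 nm) was read after 20 min.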
An asterisk follows results filed as active; ? = inconclusive; . = no result given; + = active, no number; [ ] = dose if it differs, or a comment. The sample as a whole holds a higher share of hits than the screen did. Unless noted, calls come from the whole dose curve; as a rule, active = well fitted curve in the direction sought with a large enough effect; inconclusive = small, poorly fitted or top-dose-only effect, or another doubt; inactive = no such curve, though single readings can be large; an effect the other way counts as inactive or inconclusive.

SMILES	Cycloheximide cs	Sm TGR inh	Shiga toxin inh	TbPYK inhibitor	LmPK inh	Giardia FBPA inh
CC(=O)c1c(C)[nH]c(C(=O)NC2CCCCC2)c1C	16*	0%	16	-1%	-3%	-2%
O=C(Nc1ccc(Cl)cc1Cl)c1cc2ccccc2o1	51*	0%	57*	-5%	-5%	-6%
Cc1ccc2nc(NC(=O)c3ccc(N4C(=O)CCC4=O)cc3)sc2c1	31*	-12%	51*	-14%	3%	17%
CCOC(=O)c1cccc(NC(=O)c2ccc3c(c2)nnn3C2CCCC2)c1	.	11%	.	-2%	.	.
CCOc1ccc(/C=C/C(=O)c2c(O)c3ccccc3oc2=O)cc1	-2	0%	-8	8%	-2%	15%
CC(C)c1ccc(NC(=O)C(c2ccccc2)N2CC(=O)Nc3ccccc32)cc1 (centres undefined)	33*	-10%	+	-5%	-2%	0%
CSCCC(NC(=O)OC(C)(C)C)C(=O)Oc1ccc2c(=O)c(-c3ccc4c(c3)OCCO4)coc2c1 (centres undefined)	36*	-9%	83*	6%	-16%	-11%
COc1ccc(-c2oc3ncn4nc(-c5ccccc5O)nc4c3c2-c2ccc(OC)cc2)cc1	.	-4%	.	2%	.	.
CCc1ccc([C@@H]2CC=C(C(=O)O)[C@H](c3ccc(C(C)(C)C)cc3)N2S(=O)(=O)c2ccc(C)cc2)cc1	.	.	.	-8%	.	.
O=C(/C=C/c1cccnc1)/C=C/c1cccnc1	-9	3.2µM*	-24	-22%	-8%	-1%
COc1ccc(NC(=O)CCCC(=O)c2ccccc2)c(OC)c1	16*	-8%	21	-1%	9%	-2%
Fc1cc(Br)ccc1COc1ccc(-c2nnco2)cc1	36*	5%	93*	-5%	-1%	.
COc1cc(NC(=O)c2cccnc2SC)cc(OC)c1OC	2	-11%	-6	5%	-9%	5%
CCCn1nnc(NC(=O)c2ccccc2Cl)n1	27*	0%	46	-5%	-1%	0%
c1coc(-c2ccnc(-c3ccncc3)n2)c1	11	1%	15	0%	-6%	1%
COc1cccc(C2=NN(S(C)(=O)=O)C(c3cccs3)C2)c1 (centres undefined)	35*	6%	40*	0%	-1%	4%
COc1ccccc1OCCCC(=O)Nc1nccs1	52*	-1%	89*	-4%	4%	0%
COc1ccc(CNc2nc(Cl)c(C#N)s2)cc1	41*	-3%	45*	-1%	-5%	6%
Cc1oc(-c2ccc(Cl)cc2)nc1CN1CCCC(C(=O)NCCc2ccc(Cl)cc2)C1 (centres undefined)	.	9%	.	2%	.	.
Cc1ccc(Cn2cccc2/C=N/NC(=S)Nc2ccc(C)cc2)cc1	9	17%	9	-3%	4%	6%
O=C(N/N=C/c1ccc(OC(=O)c2cccs2)cc1)c1ccccn1	45*	-18%	53*	-16%	-6%	-4%
COc1ccc(COc2ncnc3ccc(Br)cc23)cc1F	19*	4%	24	2%	2%	-17%
CCOc1ccc(CNC(=O)C2Cc3ccccc3N2C(=O)CC)cc1OC (centres undefined)	.	4%	.	2%	.	.
O=C(Nc1cccnc1)c1ccc(C(=O)Nc2cccnc2)cc1	-4	8%	19	1%	5%	12%
Cc1cc(NC(=O)c2cccc(Cl)c2)n[nH]1	.	3%	.	0%	.	.
SMILES	Cycloheximide cs	Sm TGR inh	Shiga toxin inh	TbPYK inhibitor	LmPK inh	Giardia FBPA inh
COCCn1nnnc1C(c1cc2cc(C)cc(C)c2[nH]c1=O)N1CCN(c2ccccc2F)CC1 (centres undefined)	-2	40µM*	1	-2%	1%	-24%
COc1cccc2c(Nc3ccccc3C)cc(C)nc12	-3	11%	-8	-1%	-3%	?
C=CC1=C(C(=O)O)N2C(=O)C(NC(=O)Cc3ccccc3)C2SC1 (centres undefined)	1	10µM*	3	5%	7%	16µM*
c1ccc(-c2cc(N3CCCCC3)ncn2)cc1	41*	0%	62*	-1%	-1%	3%
O=C(NC(c1ccc(-c2ccccc2)cc1)c1cnccn1)C1CCN(Cc2cccs2)CC1 (centres undefined)	.	.	.	-1%	.	.
COc1ccc(-c2nnc(SCC(=O)NCCc3ccc(OC)c(OC)c3)nc2-c2ccc(OC)cc2)cc1	.	-4%	.	0%	.	.
CC(=O)Nc1ccc(NC(=O)CSC2=NCCS2)cc1	-3	1%	3	3%	0%	-17%
Cc1cc[n+](-c2[nH]c(=O)sc2/C=N/N=C(\[O-])c2ccncc2)cc1	-7	4%	-4	1%	-7%	.
NNC(=O)c1ccc(COc2ccc3c(c2)CCC3)cc1	16	6%	11	-7%	-3%	7%
CC(C)C(C(=O)NCC1CCCO1)N(Cc1ccccc1)C(=O)CNS(=O)(=O)c1ccccc1 (centres undefined)	-8	7.1µM*	5	2%	-3%	?
Cc1nnc(N/N=C/c2cc(C)n(-c3ccc(F)cc3)c2C)n1N	24*	-30%	4	0%	3%	10µM*
CCOc1ccccc1N(CC)C(=O)Cn1ncc2c([nH]c3ccccc32)c1=O	.	-2%	.	1%	.	.
CC(C)[C@@H]1C(=O)N(S(C)(=O)=O)[C@H]2CCN(C(=O)/C=C\CN3CCCCC3)[C@@H]12	.	.	.	.	.	2%
O=C1CC(c2ccccc2)CC(O)=C1C=Nc1ccccc1O (centres undefined)	23*	-1%[57.1 µM]	32	1%	3%	0%
C=CCOc1cccc(CNc2cccc(C(=O)O)c2)c1	29*	3%	104*	-4%	-1%	?
COc1cc(C(=O)Nc2ccc(S(=O)(=O)N(C)c3ccccc3)cc2)cc(OC)c1OC	-3	-6%	14	-5%	1%	-2%
CC(C)(C)c1ccc(NC(=O)c2cc(C3CCCN(S(=O)(=O)c4cccc5cccnc45)C3)on2)cc1 (centres undefined)	.	.	.	4%	.	.
N#Cc1ccccc1Sc1ccccc1N	-2	1%	-19	-3%	0%	0%
CC(SCc1ccccc1)C(=O)Nc1ccc2c(c1)OCO2 (centres undefined)	37*	-7%	44	3%	3%	-1%
Cc1ccc(C(=O)N/N=C2\CCCc3ccccc32)c(C)c1	49*	-11%	71*	-3%	1%	7%
C=CCOc1cc(OC)c(OC)c(OC)c1	-1	4%	-2	2%	-2%	-6%
COc1cc(SC)ccc1C(=O)NCC1CCCO1 (centres undefined)	24*	0%	74	1%	-1%	-2%
